# Most compounds without a hit are left out; they make up all but 2.4% or so of the library.
# ATXN2 expr inh – ATXN2 expression inhibition. HEK-293 ATXN2-luciferase reporter, luminescence, 24 h. actives 0.72% (n = 360,000). Potency, µM (titrated, usually from 57 µM), without a hit: at the highest dose activity change, negative = inhibition, most hits filed as inhibitors; also: % is scaled to controls: 0 for no effect and ±100 for the full control effect; nearly all actives have a fitted effect of over 55% in size
#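 qHTS (up to 57 uM final) was run with 24 h compound exposure of reporter cells at 37 °C. Each well was multiplexed: SteadyGlo luminescence measured ATXN2-luciferase expression after a fluorogenic Gly-Phe-AFC viability readout (25 uM final).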
# HepG2 tox – kills HepG2 cells in TGF-b inhibitor counter-screen | Potency, µM (series often up to 46.1 µM), for inactives: at the highest dose activity change, negative = cytotoxicity, actives largely listed as cytotoxic | HepG2 CAGA-GFP viability, ATP luminescence, 18 h | actives 0.76% (n = 410,000)
#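 CellTiter-Glo luminescence gave cytotoxicity after 18 hours at 37 degrees C. The cells were HepG2 CAGA-GFP in 1% FBS DMEM, stimulated with 500 pg/mL TGF-beta after compound addition. %Activity was normalised to no-cell wells (complete cell-killing) and DMSO (no toxicity), and curves were fitted and classified.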
# TGFb SMAD3 inh – TGF-b pathway inhibition | HepG2 CAGA-GFP TGF-b/SMAD3 reporter, GFP fluorescence, 18 h; TGF-beta stimulated, 500 pg/mL final | Potency, µM (top dose mostly 46.1 µM), without a hit: top-dose activity, negative = inhibition, usual class: inhibitors | actives 1.2% (n = 410,000) | AID 588855; also: % is scaled to controls: 0 for no effect and ±100 for the full control effect; nearly all actives have a fitted effect of over 65% in size
#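 Inhibition was scored as loss of TGF-beta-induced (500 pg/mL final, 18 hours, 37 degrees C) GFP in HEPG2 cells carrying a CAGA-GFP reporter, in DMEM with 1% FBS. Well GFP was summed per cell; Activity was normalised to unstimulated and stimulated DMSO wells, then concentration-response fitting.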
# Apoferritin bind – candidate novel general anesthetic via apoferritin binding; AID 485281; Potency, µM (highest dose often 77.5 µM), for inactives: at the top dose activity change, negative = displacement, actives largely listed as inhibitors; apoferritin/1-aminoanthracene competitive binding, fluorescence; actives 0.074% (n = 350,000); also: % is scaled to controls: 0 for no effect and ±100 for the full control effect; nearly all actives have a fitted effect of over 20% in size
# Target sequence (P02791 2-175 limits assumed): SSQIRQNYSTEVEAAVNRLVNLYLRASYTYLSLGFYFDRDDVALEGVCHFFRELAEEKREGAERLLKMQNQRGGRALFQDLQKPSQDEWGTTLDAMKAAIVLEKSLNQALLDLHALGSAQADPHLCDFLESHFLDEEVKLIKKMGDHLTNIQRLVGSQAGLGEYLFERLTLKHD
#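 Concentration-response curves derived by four-parameter Hill fitting of normalized fluorescence, where compounds displaced 1-AMA from 10 uM horse apoferritin following a brief 10 min room-temperature incubation; propofol titration acted as positive control.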
# S2 tox – reduces viability in counter-screen for ATXN expression inhibitors | S2 cells (HEK-293 line with an ATXN2-luciferase reporter) viability, CellTiter-Fluor protease fluorescence, 24 h | Potency, µM (series often up to 56.7 µM), hits mostly cytotoxic | actives 0.49% (n = 400,000) | AID 651635; also: nearly all actives have a fitted effect of over 40% in size
# * = called active by the depositor; i = inactive; ? = inconclusive; . = not tested or not shown; ! = a repeat was not active; [ ] = dose if it differs, or a comment. Calls follow the shape of the dose curve; as a rule, active = well fitted curve in the direction sought with a large enough effect; inconclusive = small, poorly fitted or top-dose-only effect, or another doubt; inactive = no such curve, though single readings can be large; an effect the other way counts as inactive or inconclusive. Potency is read from the fitted curve at half-maximal effect.
SMILES,ATXN2 expr inh,HepG2 tox,TGFb SMAD3 inh,Apoferritin bind,S2 tox
CS(=O)(=O)c1ccc(C(=O)OCC(=O)N2CCOCC2)cc1[N+](=O)[O-],?,8.9µM*,7.1µM*,.,?
O=C(NCc1nc2ccccc2[nH]1)C1=C[C@@H](c2ccc(Br)cc2)C[C@@H](OCc2ccc(CO)cc2)O1,0%,-57%,13µM*,-3%,?
Cc1[nH]n(-c2ccc([N+](=O)[O-])cc2)c(=O)c1/C=N/N1CCOCC1,-8%,1.4µM*,2%,-9%,i
COc1ccc(Nc2ccnc3ccccc23)cc1,19%,-16%,-1%,-14%,i
C[C@H]1CCC/C=C/[C@@H]2C[C@H](O)C[C@H]2[C@H](O)[C@H](S(=O)c2ccc(O)cc2)CC(=O)O1 (stereo partly drawn),?,-46%,0.13µM*,.,?
COc1cccc(C(NC(C)=O)c2ccc3cccnc3c2O)c1 (stereo not drawn),?,-25%,?,-16%,?
CSc1ccccc1NC(=O)COc1ccc(Cl)cc1Cl,9%,-35%,?,0%,i
Cc1nn(Cc2c(F)c(F)c(F)c(F)c2F)c(C)c1NC(=O)c1cccc(COc2ccccc2Cl)c1,?,-43%,-23%,-13%,i
CN1C2CCC1/C(=C\c1ccccc1)C(=O)/C2=C\c1ccccc1,25µM*,-25%,0%,-18%,?
CCOc1ccc(N2CC(C(=O)Nc3ccccc3F)CC2=O)cc1 (stereo not drawn),-9%,8%,0%,-4%,i
CC(C)=CCc1c(O)cc2c(=O)c3ccc(O)cc3oc2c1O,23%,-38%,?,.,?
COc1ccccc1C(=O)Nc1nnc(S(=O)(=O)N(C)c2ccc(Cl)cc2)s1,.,-6%,?,-14%,.
O=c1cc[nH]c2c1ccc1cccnc12,17%,-9%,-3%,.,i
CCOc1ccc(NC(=O)CN2CC(c3ccccc3)CC2=O)cc1 (stereo not drawn),8%,-1%,12%,-1%,i
Cc1cc(=O)[nH]c(SCC(=O)Nc2c(C)n(C)n(-c3ccccc3)c2=O)c1C#N,-8%,4%,-2%,.,i
CC(C)CC(=O)Nc1nc2ccc(S(C)(=O)=O)cc2s1,11%,11µM*,-15%,-9%,i
Cc1nc2cccnc2n1C1CCN(C(=O)Nc2ccc(Cl)cc2)CC1,15%,-22%,-2%,-10%,i
O=C(N(c1ccccc1)c1ccccc1)N(c1ccccc1)c1ccccc1,.,-10%,16µM*,-1%,?
OC(c1ccc(Cl)cc1)c1ncc(-c2cccc(C(F)(F)F)c2)[nH]1 (stereo not drawn),?,10µM*,?,.,i
Cc1ccc(N=C2SC(C(=O)Nc3ccc(OC(F)(F)F)cc3)C(N)=C2C(=O)Nc2c(C)cc(C)cc2C)cc1 (stereo not drawn),?,11µM*,7.1µM*,-13%,.
O=C(NCc1ccccc1)c1nc(-c2ccc(Cl)cc2)n2c1CCCCC2,-29%,-5%,11µM*,122%,?
COc1ccc(C(C)(C)C)cc1NC(=O)CCCN1C(=O)NC(C)(C)C1=O,-5%,-11%,2%,.,i
Oc1ccc(C[C@H]2CN([C@@H](Cc3ccccc3)CN3CCCC3CN3C(=S)NC[C@@H]3Cc3ccccc3)C(=S)N2CC2CCCCC2)cc1 (stereo partly drawn),-33%,.,.,.,?
COc1ccc2c(c1)CCc1cnc(-n3ncc(C(=O)N(C)CCc4ccccn4)c3C)nc1-2,.,.,.,.,i
O=C(COc1ccccc1Cl)Nc1ccc(N2CCN(C(=O)c3ccccc3)CC2)cc1,18µM*,-28%,?,66%,?
SMILES,ATXN2 expr inh,HepG2 tox,TGFb SMAD3 inh,Apoferritin bind,S2 tox
COc1ccccc1C1CN(Cc2c(C)nc3sccn23)Cc2ccccc2O1 (stereo not drawn),.,.,.,.,i
COCC1CCCN(Cc2ccc3c(c2)CN(C(=O)c2cccnc2OC)CCO3)C1 (stereo not drawn),.,.,.,.,i
COc1ccc(O)c(CN2CCC3(CCC(CNC(=O)c4ccco4)O3)CC2)c1 (stereo not drawn),.,.,.,.,i
CN1CCN(S(=O)(=O)c2cccc(C(=O)N(Cc3ccccc3)c3ccccc3)c2)CC1,0%,1%,22%,.,i
COc1cc(CNc2nc(C)c(-c3ccn(CC4CCCN(C)C4)n3)s2)ccc1F (stereo not drawn),.,.,.,.,i
CCN1CCN(C2=C(NS(=O)(=O)c3ccccc3)C(=O)c3ccccc3C2=O)CC1,.,-115%,11µM*,-9%,?
CCOc1ccc(NCc2ccccc2OCc2cccc(F)c2)cc1,4%,-28%,?,?,i
O=C(O)c1ccc(NCc2cccnc2)cc1,8%,4µM*,1%,26%,i
C=CC[C@@H](CC(=O)N[C@@H](CO)Cc1ccccc1)C(=O)N[C@H](COC(=O)[C@H](CC=C)CC(=O)OC(C)(C)C)Cc1c[nH]c2ccccc12,?,-15%,?,.,.
CCSC(=O)NC12CC3CC(CC(C3)C1)C2,-4%,-15%,1%,8.9µM*,i
COc1ccc(OCC(O)Cn2c(=N)n(CCN3CCCCC3)c3ccccc32)cc1 (stereo not drawn),-33%,-53%,?,-20%,?
OC(CNCCc1ccc(C(F)(F)F)cc1)COc1ccc2ccccc2c1 (stereo not drawn),28µM*,-92%,?,?,.
Cc1cccc2sc(N(Cc3cccnc3)C(=O)C3CCCCC3)nc12,.,-41%,10µM*,-1%,.
CC1CCc2c(cc(-c3ccccc3)n2-c2ccc(C(=O)NC(C)C)cc2)C1 (stereo not drawn),.,-1%,7.9µM*,29%,.
CC(=O)Nc1ccc(NC2=Nc3ccccc3N3C2=Nc2c(c(C)nn2-c2ccccc2)C3c2ccccc2)cc1 (stereo not drawn),7.9µM*,2%,0%,-13%,?
Nc1nc2c(ncn2COC(CO)CO)c(=O)[nH]1,24µM*!,2%,-2%,12%,i

# Source: PubChem BioAssay
